# Results published in PubChem BioAssay (NCATS).
# Inconclusive results are not listed. Entries that show only a call come without a potency. Values without a mark were called inactive. The source made the active and inactive calls. Calls follow the shape of the dose curve; as a rule, active = well fitted curve in the direction sought with a large enough effect; inconclusive = small, poorly fitted or top-dose-only effect, or another doubt; inactive = no such curve, though single readings can be large; an effect the other way counts as inactive or inconclusive.
# How the values were obtained:
# W2 = assay: qHTS profiling for inhibitors of Plasmodium falciparum proliferation (AID 504749); also: nearly all actives have a fitted effect of over 60% in size; also: potency is read from the fitted curve at half-maximal effect; settings: P. falciparum in erythrocytes, SYBR Green DNA, 72 h; series mostly up to 28.7 µM
# Outline: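 Quantitative HTS: compounds pinned into medium, infected erythrocytes added (0.3% parasitemia, 2.5% hematocrit), 72 h culture at 37 C under 5% CO2. Saponin/Triton lysis with SYBR Green I, overnight RT, then fluorescence read.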
# CRL-7250 = normal cell line; assay: Cytotoxic Profiling of Annotated Libraries Using Quantitative High-Throughput Screening (AID 1296008); settings: Five cell lines viability, CellTiter-Glo ATP luminescence, 48-72 h; max response: hits give low values; also: nearly all actives have a fitted effect of over 60% in size; also: potency is read from the fitted curve at half-maximal effect
# Outline: (§1)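 Compounds were pin-transferred onto cells and incubated 48 or 72 hr at 37 degree Celsius, 95% humidity. CellTiter-Glo was added, plates sat 10 min at room temperature, then ATP-coupled luminescence was imaged as the viability read-out.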
# HEK293 = assay: as above; settings: Five cell lines viability, CellTiter-Glo ATP luminescence, 48-72 h; max response: hits give low values
# Outline: as §1
# HaCat [1] = assay: as above; settings: Five cell lines viability, CellTiter-Glo ATP luminescence, 48-72 h; max response: hits give low values
# Outline: as §1
# KB-3-1 = assay: as above; settings: Five cell lines viability, CellTiter-Glo ATP luminescence, 48-72 h; max response: hits give low values
# Outline: as §1
# HACAT [2] = assay: qHTS assay to identify novel small-molecules to repurpose for Merkel cell carcinoma treatment (AID 1296009); settings: MCC and control cell lines, CellTiter-Glo viability, 72 h; at 44.8 µM (top of the series) unless noted; also: nearly all actives have a fitted effect of over 60% in size
# Outline: (§2)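 Viability readout: ATP luminescence (CellTiter-Glo) after 72 hr drug exposure at 37 degree celsius. Dose-response format was 8 points for NPC and 11 points for MIPE; data normalized to in-plate controls.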
# MCC-13 = assay: as above; settings: MCC and control cell lines, CellTiter-Glo viability, 72 h; series mostly up to 46 µM
# Outline: as §2
# MCC-26 = assay: as above; settings: MCC and control cell lines, CellTiter-Glo viability, 72 h; series mostly up to 46 µM
# Outline: as §2
# HeLa = assay: Primary qHTS to identify gynecologic anti-cancer compounds using libraries of approved drugs and bioactive compounds (AID 1345084); settings: Gynecologic cancer cell panel viability, ATPlite luminescence, 48 h; series mostly up to 57.5 µM; also: nearly all actives have a fitted effect of over 55% in size
# Outline: (§3)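 Cell viability after 48 h drug treatment, ATPlite luminescence readout; five doses.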
# NIH3T3 [3] = assay: Cytotoxic Profiling of Annotated Libraries Using Quantitative High-Throughput Screening (AID 1296008); settings: Five cell lines viability, CellTiter-Glo ATP luminescence, 48-72 h; max response: hits give low values; also: nearly all actives have a fitted effect of over 60% in size; also: potency is read from the fitted curve at half-maximal effect
# Outline: as §1
# MKL-1 = assay: qHTS assay to identify novel small-molecules to repurpose for Merkel cell carcinoma treatment (AID 1296009); settings: MCC and control cell lines, CellTiter-Glo viability, 72 h; series mostly up to 46 µM; also: nearly all actives have a fitted effect of over 60% in size
# Outline: as §2
# MKL-2 = assay: as above; settings: MCC and control cell lines, CellTiter-Glo viability, 72 h; series mostly up to 46 µM
# Outline: as §2
# UISO = assay: as above; settings: MCC and control cell lines, CellTiter-Glo viability, 72 h; series mostly up to 46 µM
# Outline: as §2
# WaGa = assay: as above; settings: MCC and control cell lines, CellTiter-Glo viability, 72 h; series mostly up to 46 µM
# Outline: as §2
# C33A = assay: Primary qHTS to identify gynecologic anti-cancer compounds using libraries of approved drugs and bioactive compounds (AID 1345084); settings: Gynecologic cancer cell panel viability, ATPlite luminescence, 48 h; series mostly up to 57.5 µM; also: nearly all actives have a fitted effect of over 55% in size
# Outline: as §3
# CAOV3 = assay: as above; settings: Gynecologic cancer cell panel viability, ATPlite luminescence, 48 h; series mostly up to 57.5 µM
# Outline: as §3
# CASKI = assay: as above; settings: Gynecologic cancer cell panel viability, ATPlite luminescence, 48 h; series mostly up to 57.5 µM
# Outline: as §3
# Es-2 = assay: as above; settings: Gynecologic cancer cell panel viability, ATPlite luminescence, 48 h; series mostly up to 57.5 µM
# Outline: as §3
# HEK293T = assay: qHTS assay to identify novel small-molecules to repurpose for Merkel cell carcinoma treatment (AID 1296009); settings: MCC and control cell lines, CellTiter-Glo viability, 72 h; at 44.8 µM (top of the series) unless noted; also: nearly all actives have a fitted effect of over 60% in size
# Outline: as §2
# NIH3T3 [4] = assay: as above; settings: MCC and control cell lines, CellTiter-Glo viability, 72 h; at 44.8 µM (top of the series)
# Outline: as §2
smiles,measurement,setting,value
CN1CCN(CCC(=O)N2c3ccccc3Sc3ccc(C(F)(F)F)cc32)CC1,Potency,W2,4.26 µM (active)
same,Potency,CRL-7250,15 µM (active)
same,Potency,HEK293,23.7 µM (active)
same,outcome,HaCat [1],inactive
same,max response,KB-3-1,5.81%
same,outcome,HACAT [2],inactive
same,Potency,MCC-13,inactive
same,Potency,MCC-26,inactive
same,Potency,HeLa,inactive
Cc1cc(-c2ccccc2)nnc1NCCN1CCOCC1,max response,CRL-7250,-17.2%
same,max response,HEK293,1.05%
same,max response,HaCat [1],-33.8%
same,max response,KB-3-1,-13.9%
same,max response,NIH3T3 [3],-3.42%
same,Potency,MCC-13,inactive
same,Potency,MKL-1,inactive
same,Potency,MKL-2,inactive
same,Potency,UISO,inactive
same,Potency,WaGa,inactive
same,Potency,C33A,inactive
same,Potency,CAOV3,inactive
same,Potency,CASKI,inactive
same,Potency,HeLa,inactive
CC(=O)O[C@]1(C(C)=O)CC[C@H]2[C@@H]3C=C(Cl)C4=CC(=O)CC[C@]4(C)[C@H]3CC[C@@]21C,Potency,W2,10.7 µM (active)
same,max response,CRL-7250,-6.12%
same,Potency,HEK293,18.8 µM (active)
same,outcome,HaCat [1],inactive
same,max response,KB-3-1,2.1%
same,outcome,HACAT [2],inactive
same,Potency,MCC-13,inactive
same,Potency,MCC-26,inactive
same,Potency,MKL-1,inactive
same,Potency,UISO,inactive
same,Potency,WaGa,inactive
same,Potency,C33A,inactive
same,Potency,CAOV3,inactive
same,Potency,CASKI,inactive
same,Potency,Es-2,inactive
same,Potency,HeLa,inactive
CCCCCCCCCCCCCCCCO,Potency,W2,inactive
same,max response,CRL-7250,-12.4%
same,max response,HEK293,1.14%
same,max response,HaCat [1],-1.51%
same,max response,NIH3T3 [3],-5.1%
same,Potency,MCC-13,inactive
same,Potency,MCC-26,inactive
same,Potency,MKL-1,inactive
same,Potency,MKL-2,inactive
same,Potency,UISO,inactive
same,Potency,WaGa,inactive
same,Potency,C33A,inactive
same,Potency,CASKI,inactive
same,Potency,Es-2,inactive
same,Potency,HeLa,inactive
CCCCCCCCCCCCCCCC(=O)O,Potency,W2,inactive
same,max response,CRL-7250,-4.95%
same,max response,HEK293,-5.26%
same,max response,HaCat [1],-1.81%
same,max response,NIH3T3 [3],4.34%
same,Potency,MCC-13,inactive
same,Potency,MCC-26,inactive
same,Potency,MKL-1,inactive
same,Potency,MKL-2,inactive
same,Potency,UISO,inactive
same,Potency,WaGa,inactive
same,Potency,C33A,inactive
same,Potency,CAOV3,inactive
same,Potency,CASKI,inactive
same,Potency,Es-2,inactive
same,Potency,HeLa,inactive
Cn1c(=O)c2[nH]c(Br)nc2n(C)c1=O,Potency,W2,inactive
same,outcome,CRL-7250,inactive
same,max response,HEK293,-7.38%
same,max response,HaCat [1],-0.598%
same,max response,NIH3T3 [3],-3.31%
same,Potency,MCC-13,inactive
same,Potency,MCC-26,inactive
same,Potency,MKL-1,inactive
same,Potency,MKL-2,inactive
same,Potency,UISO,inactive
same,Potency,WaGa,inactive
same,Potency,C33A,inactive
same,Potency,CAOV3,inactive
same,Potency,CASKI,inactive
same,Potency,Es-2,inactive
same,Potency,HeLa,inactive
Cc1cn([C@H]2C[C@H](F)[C@@H](CO)O2)c(=O)[nH]c1=O,outcome,CRL-7250,inactive
same,max response,HEK293,0.5%
same,outcome,HaCat [1],inactive
same,max response,NIH3T3 [3],-16.7%
same,outcome,HACAT [2],inactive
same,Potency,MCC-13,inactive
same,Potency,MCC-26,inactive
same,Potency,MKL-1,inactive
same,Potency,MKL-2,inactive
same,Potency,UISO,inactive
same,Potency,WaGa,inactive
same,Potency,C33A,inactive
same,Potency,CASKI,inactive
same,Potency,Es-2,inactive
same,Potency,HeLa,inactive
C=CCN1CCc2nc(N)sc2CC1,Potency,W2,inactive
same,max response,CRL-7250,-5.69%
same,max response,HEK293,0.777%
same,max response,HaCat [1],-12.6%
same,max response,NIH3T3 [3],2.55%
same,Potency,MCC-13,inactive
same,Potency,MCC-26,inactive
same,Potency,MKL-1,inactive
same,Potency,MKL-2,inactive
same,Potency,UISO,inactive
same,Potency,WaGa,inactive
same,Potency,C33A,inactive
same,Potency,CAOV3,inactive
same,Potency,CASKI,inactive
same,Potency,Es-2,inactive
same,Potency,HeLa,inactive
COc1ccc(CCN(C)CCCN2CCc3cc(OC)c(OC)cc3CC2=O)cc1OC,max response,CRL-7250,-0.711%
same,outcome,HEK293,inactive
same,max response,HaCat [1],-7.19%
same,max response,NIH3T3 [3],3.6%
same,outcome,HEK293T,inactive
same,Potency,MCC-13,inactive
same,Potency,MCC-26,inactive
same,Potency,MKL-1,inactive
same,Potency,MKL-2,inactive
same,Potency,UISO,inactive
same,Potency,C33A,inactive
same,Potency,CASKI,inactive
same,Potency,Es-2,inactive
same,Potency,HeLa,inactive
CCOc1ccccc1C(N)=O,Potency,W2,inactive
same,outcome,CRL-7250,inactive
same,max response,HEK293,-2.36%
same,max response,HaCat [1],1.44%
same,max response,KB-3-1,-15.7%
same,outcome,NIH3T3 [3],inactive
same,Potency,MCC-13,inactive
same,outcome,NIH3T3 [4],inactive
same,Potency,C33A,inactive
same,Potency,CAOV3,inactive
same,Potency,CASKI,inactive
same,Potency,Es-2,inactive
same,Potency,HeLa,inactive
CCOC(=O)Nc1ccc2c(c1)N(C(=O)CCN1CCOCC1)c1ccccc1S2,Potency,W2,inactive
same,max response,CRL-7250,-6.24%
same,max response,HEK293,-28.3%
same,max response,HaCat [1],-10.7%
same,max response,KB-3-1,0.404%
same,max response,NIH3T3 [3],-4.09%
same,Potency,MCC-13,inactive
same,Potency,MKL-1,inactive
same,Potency,MKL-2,inactive
same,Potency,UISO,inactive
same,Potency,WaGa,inactive
same,Potency,C33A,inactive
same,Potency,CASKI,inactive
same,Potency,Es-2,inactive
same,Potency,HeLa,inactive
N#CCC(=O)NN,Potency,W2,inactive
same,outcome,CRL-7250,inactive
same,max response,HEK293,3.14%
same,outcome,HaCat [1],inactive
same,max response,KB-3-1,-1.35%
same,outcome,HACAT [2],inactive
same,Potency,MCC-13,inactive
same,Potency,MCC-26,inactive
same,Potency,MKL-1,inactive
same,Potency,MKL-2,inactive
same,Potency,UISO,inactive
same,Potency,WaGa,inactive
same,Potency,C33A,inactive
same,Potency,CAOV3,inactive
same,Potency,CASKI,inactive
same,Potency,Es-2,inactive
same,Potency,HeLa,inactive
CC(C)(C)NCC(O)COc1cccc2c1C[C@H](O)[C@H](O)C2 (stereo partly drawn),outcome,CRL-7250,inactive
same,max response,HEK293,-3.77%
same,outcome,HaCat [1],inactive
same,max response,NIH3T3 [3],-4.22%
same,outcome,HACAT [2],inactive
same,Potency,MCC-13,inactive
same,Potency,MKL-1,inactive
same,Potency,MKL-2,inactive
same,Potency,UISO,inactive
same,Potency,WaGa,inactive
same,Potency,C33A,inactive
same,Potency,CASKI,inactive
same,Potency,Es-2,inactive
same,Potency,HeLa,inactive
OCc1ccccn1,Potency,W2,inactive
same,max response,CRL-7250,-1.84%
same,max response,HEK293,-1.39%
same,outcome,HaCat [1],inactive
same,max response,NIH3T3 [3],-14.5%
same,outcome,HACAT [2],inactive
same,Potency,MCC-13,inactive
same,Potency,MCC-26,inactive
same,Potency,MKL-1,inactive
same,Potency,MKL-2,inactive
same,Potency,UISO,inactive
same,Potency,WaGa,inactive
same,Potency,C33A,inactive
same,Potency,CAOV3,inactive
same,Potency,CASKI,inactive
same,Potency,Es-2,inactive
same,Potency,HeLa,inactive
CCOCCn1c(N2CCCN(C)CC2)nc2ccccc21,Potency,W2,4.78 µM (active)
same,max response,CRL-7250,-16.3%
same,max response,HEK293,-5.73%
same,max response,HaCat [1],1.76%
same,max response,NIH3T3 [3],-0.586%
same,Potency,MCC-13,inactive
same,Potency,MCC-26,inactive
same,Potency,MKL-1,inactive
same,Potency,MKL-2,inactive
same,Potency,UISO,inactive
same,Potency,WaGa,inactive
same,Potency,C33A,inactive
same,Potency,CAOV3,inactive
same,Potency,CASKI,inactive
same,Potency,Es-2,inactive
same,Potency,HeLa,inactive
